From PubChem BioAssay (NCI) come the findings set out here.

Holding throughout (assay): NCI-60 one-dose screen, 48 h (100 = growth as untreated, 0 = no growth, -100 = all killed)
Conditions in all cases: 10 µM unless noted

In experiment [1] the test system is NCI-H23 lung.
The test system of experiment [2] is NCI-H226 lung.
Experiment [3] has as its system NCI-H322M lung.
Experiment [4] deals with HOP-62 NSCLC.
In experiment [5] the test system is NCI-H460 lung.
The subject of experiment [6] is HOP-92 NSCLC.
For experiment [7], the system named is NCI-H522 lung.
Experiment [8] concerns A549/ATCC NSCLC.
Experiment [9] deals with 786-0 renal.
Experiment [10] relates to COLO 205 colon.
The subject of experiment [11] is DU-145 prostate.
Experiment [12] deals with K-562 leukemia.
In experiment [13] the test system is MALME-3M melanoma.
The subject of experiment [14] is MDA-MB-231 breast.
Experiment [15] concerns RXF 393 renal.
Experiment [16] deals with SF-268 CNS.
The test system of experiment [17] is SF-295 CNS.
Experiment [18] has as its system SF-539 CNS.
Experiment [19] has as its system UACC-257 melanoma.
The test system of experiment [20] is M14 melanoma.

About 83,000 compounds went through this panel and 20% of them were active in at least one assay; those are over-represented in the sample as a whole.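 Negative percent growth values reflect cell death: -40 means 40% of the cells present at the start died, and -100 means all died.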 A number with no mark means an inactive call. The source made the active and inactive calls. Rule for the calls: active = growth percent below 10; inactive = the rest.

For `c1ccc(-c2cn3nc(-c4c[nH]c5ccccc45)sc3n2)cc1`, the growth was 87.6% in experiment [1]; 77.3% in experiment [2]; 71.4% in experiment [3]; 73.6% in experiment [4]; 89.2% in [5]; 75.5% in experiment [6]. Moreover, the growth in [7] was 61.2%; in experiment [8], 82.6%; in experiment [9], 102%; in experiment [10], 87.1%; in [11] it was 98%; in experiment [12], 42.4%. Also, the growth in experiment [13] was 62.6%; in experiment [14], 76.5%; in experiment [15], 97.4%; in experiment [16], 94.4%; in experiment [17] it was 83.7%; in experiment [18], 85.5%. Further, the growth in experiment [19] is 83.2%; in [20], 71.1%.
Regarding `O=C(Cn1cc(CSc2nc3ccccc3o2)nn1)Nc1ccc([N+](=O)[O-])cc1`, the growth in experiment [1] was 97.8%; in experiment [2] it was 99.4%; in experiment [3], 102%; in [4], 83.7%; in experiment [5] it was 98.5%; in experiment [6], 95.2%. Besides, the growth in experiment [7] was 78.5%; in [8] it was 101%; in experiment [9], 99.1%; in experiment [10], 110%; in [11], 108%; in [12], 92.6%. Besides, the growth is 104% in experiment [13]; 91.5% in [14]; 108% in experiment [15]; 91.8% in [16]; 102% in experiment [17]; 101% in experiment [18]. For the same compound, the growth was 110% in [19] and 96.2% in [20].
In the case of `CCOC(=O)C#Cc1c(CC(=O)OCC)nnn1[C@H]1O[C@@H](CO)[C@@H]2OC(C)(C)O[C@@H]21`, the growth in [1] is 95.3%; in experiment [2] it was 93.8%; in experiment [3], 93.9%; in experiment [4] it was 101%; in [5], 104%; in experiment [6], 75.1%. In addition, the growth in experiment [7] was -57.6% (active); in experiment [8], 75.9%; in experiment [9], 83.9%; in experiment [10] it was -40.3% (active); in [11], 94.5%; in [12], 10.3%. For the same compound, the growth in experiment [13] was 26.6%; in [14] it was 105%; in [15] it was 3.65% (active); in experiment [16], 105%; in [17], 97.4%; in experiment [18], 75.3%. In addition, the growth in experiment [19] is 62.8%; in experiment [20], 58.3%.
`CCCN1C2CCC1/C(=C\c1ccc(OC)cc1)C(=O)/C2=C/c1ccc(OC)cc1`: the growth was 67.5% in experiment [1]; 71.5% in experiment [2]; 92% in experiment [3]; 89.1% in [4]; 76.9% in experiment [5]; 58.1% in [6]. In addition, the growth in experiment [7] was 51.2%; in experiment [8], 72.6%; in [9], 85.2%; in experiment [10] it was 76%; in [11] it was 90%; in [12], 35.6%. The growth in experiment [13] was 57.5%; in experiment [14], 74.9%; in experiment [15], 92.4%; in experiment [16] it was 83.9%; in [17], 76.7%; in experiment [18], 105%. Besides, the figures for the growth in experiment [19] and in experiment [20] were 44.4% and 62.1%, respectively.
For the compound `CCN1CCN(c2cc(C(=O)Nc3cccc(Nc4ccc5c(OC)cccc5n4)c3)cc(C(F)(F)F)c2)CC1`, the growth in experiment [1] was 44.5%; in [2] it was 45.1%; in experiment [3], 26.2%; in experiment [4], 5.17% (active); in experiment [5], -48.7% (active); in experiment [6], -3.85% (active). The growth in experiment [7] was -45.2% (active); in experiment [8], 21.1%; in experiment [9], -70.1% (active); in [10] it was -77.1% (active); in experiment [11], 23.3%; in experiment [12], -29.8% (active). Besides, the growth was -59.6% (active) in experiment [13]; 9.58% (active) in [14]; 17.3% in experiment [15]; 32.8% in [16]; 14% in experiment [17]; 19.5% in experiment [18]. For the same compound, the growth in experiment [19] was -40.3% (active); in experiment [20], -41.9% (active).
`CCCCN(CCC#N)C(N)=O`: the growth in [1] was 115%; in [2], 103%; in experiment [3] it was 107%; in [4], 105%; in [5] it was 108%; in experiment [6], 97.2%. The growth was 105% in experiment [7]; 109% in experiment [8]; 92% in experiment [9]; 120% in experiment [10]; 97.2% in experiment [11]; 115% in experiment [12]. In addition, the growth in [13] was 98.4%; in experiment [14], 104%; in [15], 109%; in experiment [16], 99.7%; in [17] it was 111%; in experiment [18], 100%. In addition, the growth in [19] was 101%; in experiment [20] it was 112%.
Regarding `CCOC(=O)c1cc(C(=O)c2cc(OC)cc(OC)c2)n2ncccc12`, the growth in experiment [1] was 45.8%; in experiment [2] it was 57.5%; in experiment [3], 72.5%; in [4], 30.7%; in [5], 14.7%; in [6], 47.1%. The growth was 25.4% in experiment [7]; 35.3% in [8]; 34.2% in [9]; -13.2% (active) in experiment [10]; 37.4% in experiment [11]; 17.8% in experiment [12]. Further, the growth was 47.1% in experiment [13]; 54.5% in [14]; 35.9% in experiment [15]; 44.3% in experiment [16]; 28.2% in [17]; 20% in experiment [18]. Moreover, the growth in experiment [19] was 37.6%; in [20] it was -15.7% (active).
